Source: the supplement of paper PMC12282887
± gives the standard deviation of the averaged measurements.

Experiments:
Test in all cases: promoter activity interaction Z-score (Lux/OD deviation from empty-vector control); higher = stronger promoter induction by the compound
[1] = tested on: E. coli BW25113 acrABp lux reporter
In short: (§1)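 E. coli BW25113 (wild type or marA, soxS or rob deletion) carrying low-copy luxCDABE promoter reporters grew in 40 µl LB Lennox in 384-well plates at 37°C. Each compound was tested at four 1:2 dilutions in biological duplicates. OD600 and luminescence were read every 30 min for 12 h. Areas were taken over 0–8 h (wild type) or 1–9 h (mutants), and wells below 10% of median growth area were removed. The score is the Z-transformed residual of growth-normalised luminescence fitted against the empty-vector control.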

[2] = tested on: E. coli BW25113 micFp lux reporter
In short: as §1

[3] = tested on: E. coli BW25113 ompFp lux reporter
In short: as §1

[4] = tested on: E. coli BW25113 robp lux reporter
In short: as §1

[5] = tested on: E. coli BW25113 soxSp lux reporter
In short: as §1

[6] = tested on: E. coli BW25113 tolCp lux reporter
In short: as §1

[7] = 0.26 µg/ml, genetic background: wild type
[8] = 0.26 µg/ml, genetic background: ΔmarA
[9] = 0.26 µg/ml, genetic background: Δrob
[10] = 0.26 µg/ml, genetic background: ΔsoxS
[11] = 0.52 µg/ml, genetic background: wild type
[12] = 0.52 µg/ml, genetic background: ΔmarA
[13] = 0.52 µg/ml, genetic background: Δrob
[14] = 0.52 µg/ml, genetic background: ΔsoxS
[15] = 1 µg/ml, genetic background: wild type
[16] = 1 µg/ml, genetic background: ΔmarA
[17] = 1 µg/ml, genetic background: Δrob
[18] = 1 µg/ml, genetic background: ΔsoxS
[19] = 2.1 µg/ml, genetic background: wild type
[20] = 2.1 µg/ml, genetic background: ΔmarA
[21] = 2.1 µg/ml, genetic background: Δrob
[22] = 2.1 µg/ml, genetic background: ΔsoxS

For `CCC[C@@H]1C[C@@H](C(=O)N[C@@H]([C@H]2O[C@H](SC)[C@H](O)[C@@H](O)[C@H]2O)[C@H](C)Cl)N(C)C1` [Clindamycin], the “promoter activity interaction Z-score” value [1, 7] was 0.462 ± 0.13, the “promoter activity interaction Z-score” value [1, 8] was 0.688 ± 0.64 and the “promoter activity interaction Z-score” value [1, 9] was 0.443 ± 0.12. The “promoter activity interaction Z-score” value [1, 10] was 0.20427 ± 5.4e-05, the “promoter activity interaction Z-score” value [1, 11] was 0.0439 ± 0.28 and the “promoter activity interaction Z-score” value [1, 12] was 0.0236 ± 0.74. The “promoter activity interaction Z-score” value [1, 13] was 0.389 ± 0.16, the “promoter activity interaction Z-score” value [1, 14] was 0.296 ± 0.26 and the “promoter activity interaction Z-score” value [1, 15] was 0.0522 ± 0.49. The “promoter activity interaction Z-score” value [1, 16] was -0.845 ± 0.54, the “promoter activity interaction Z-score” value [1, 17] was 0.554 ± 0.027 and the “promoter activity interaction Z-score” value [1, 18] was 0.424 ± 0.19. For the same compound, the “promoter activity interaction Z-score” value [1, 19] was 0.541 ± 0.29, the “promoter activity interaction Z-score” value [1, 20] was -1.07 ± 0.54 and the “promoter activity interaction Z-score” value [1, 21] was 0.386 ± 0.14. The “promoter activity interaction Z-score” value [1, 22] was 0.958 ± 1.2, the “promoter activity interaction Z-score” value [2, 7] was 0.509 ± 0.54 and the “promoter activity interaction Z-score” value [2, 8] was 0.0727 ± 0.038. The “promoter activity interaction Z-score” value [2, 9] was -0.112 ± 0.21, the “promoter activity interaction Z-score” value [2, 10] was -0.295 ± 0.22 and the “promoter activity interaction Z-score” value [2, 11] was -0.308 ± 0.46. For the same compound, the “promoter activity interaction Z-score” value [2, 12] was -0.109 ± 0.1, the “promoter activity interaction Z-score” value [2, 13] was 0.00775 ± 0.06 and the “promoter activity interaction Z-score” value [2, 14] was -0.12048 ± 8.2e-05. The “promoter activity interaction Z-score” value [2, 15] was -0.107 ± 0.47, the “promoter activity interaction Z-score” value [2, 16] was -0.106 ± 0.01 and the “promoter activity interaction Z-score” value [2, 17] was -0.0738 ± 0.2. The “promoter activity interaction Z-score” value [2, 18] was 0.189 ± 0.27, the “promoter activity interaction Z-score” value [2, 19] was 0.291 ± 0.71 and the “promoter activity interaction Z-score” value [2, 20] was -0.2694 ± 0.0025. For the same compound, the “promoter activity interaction Z-score” value [2, 21] was 0.0565 ± 0.17, the “promoter activity interaction Z-score” value [2, 22] was 0.457 ± 0.16 and the “promoter activity interaction Z-score” value [3, 7] was 0.86 ± 0.48. The “promoter activity interaction Z-score” value [3, 8] was 0.602 ± 0.034, the “promoter activity interaction Z-score” value [3, 9] was 0.184 ± 0.088 and the “promoter activity interaction Z-score” value [3, 10] was -0.129 ± 0.28. The “promoter activity interaction Z-score” value [3, 11] was 0.0844 ± 0.74, the “promoter activity interaction Z-score” value [3, 12] was 0.364 ± 0.24 and the “promoter activity interaction Z-score” value [3, 13] was 0.973 ± 0.091. The “promoter activity interaction Z-score” value [3, 14] was 0.0417 ± 0.17, the “promoter activity interaction Z-score” value [3, 15] was 0.629 ± 1 and the “promoter activity interaction Z-score” value [3, 16] was 0.255 ± 0.36. For the same compound, the “promoter activity interaction Z-score” value [3, 17] was 0.164 ± 0.52, the “promoter activity interaction Z-score” value [3, 18] was 0.389 ± 0.074 and the “promoter activity interaction Z-score” value [3, 19] was 1.41 ± 0.49. For the same compound, the “promoter activity interaction Z-score” value [3, 20] was 0.484 ± 0.28, the “promoter activity interaction Z-score” value [3, 21] was 0.877 ± 0.67 and the “promoter activity interaction Z-score” value [3, 22] was 1.71 ± 1.1. The “promoter activity interaction Z-score” value [4, 7] was 0.81 ± 0.04, the “promoter activity interaction Z-score” value [4, 8] was 0.716 ± 0.3 and the “promoter activity interaction Z-score” value [4, 9] was 0.204 ± 0.64. The “promoter activity interaction Z-score” value [4, 10] was 0.581 ± 0.019, the “promoter activity interaction Z-score” value [4, 11] was 0.0509 ± 0.11 and the “promoter activity interaction Z-score” value [4, 12] was 0.27 ± 0.26. For the same compound, the “promoter activity interaction Z-score” value [4, 13] was -0.0366 ± 0.51, the “promoter activity interaction Z-score” value [4, 14] was 0.513 ± 0.74 and the “promoter activity interaction Z-score” value [4, 15] was 0.553 ± 1.1. For the same compound, the “promoter activity interaction Z-score” value [4, 16] was 0.0526 ± 0.64, the “promoter activity interaction Z-score” value [4, 17] was 0.0577 ± 0.99 and the “promoter activity interaction Z-score” value [4, 18] was 0.531 ± 0.43. For the same compound, the “promoter activity interaction Z-score” value [4, 19] was -0.23 ± 0.084, the “promoter activity interaction Z-score” value [4, 20] was -0.785 ± 0.17 and the “promoter activity interaction Z-score” value [4, 21] was -0.582 ± 0.73. For the same compound, the “promoter activity interaction Z-score” value [4, 22] was -0.589 ± 0.59, the “promoter activity interaction Z-score” value [5, 7] was 0.148 ± 0.1 and the “promoter activity interaction Z-score” value [5, 8] was 0.331 ± 0.014. For the same compound, the “promoter activity interaction Z-score” value [5, 9] was 0.202 ± 0.053, the “promoter activity interaction Z-score” value [5, 10] was 0.316 ± 0.0083 and the “promoter activity interaction Z-score” value [5, 11] was -0.237 ± 0.079. For the same compound, the “promoter activity interaction Z-score” value [5, 12] was 0.237 ± 0.021, the “promoter activity interaction Z-score” value [5, 13] was 0.217 ± 0.043 and the “promoter activity interaction Z-score” value [5, 14] was 0.23 ± 0.076. The “promoter activity interaction Z-score” value [5, 15] was 0.0391 ± 0.054, the “promoter activity interaction Z-score” value [5, 16] was 0.244 ± 0.1 and the “promoter activity interaction Z-score” value [5, 17] was 0.0504 ± 0.034. For the same compound, the “promoter activity interaction Z-score” value [5, 18] was 0.138 ± 0.2, the “promoter activity interaction Z-score” value [5, 19] was -0.0707 ± 0.029 and the “promoter activity interaction Z-score” value [5, 20] was 0.0916 ± 0.17. For the same compound, the “promoter activity interaction Z-score” value [5, 21] was 0.0849 ± 0.32, the “promoter activity interaction Z-score” value [5, 22] was 0.0804 ± 0.017 and the “promoter activity interaction Z-score” value [6, 7] was -0.169 ± 0.35. The “promoter activity interaction Z-score” value [6, 8] was 0.807 ± 0.31, the “promoter activity interaction Z-score” value [6, 9] was 0.395 ± 0.66 and the “promoter activity interaction Z-score” value [6, 10] was -0.505 ± 0.044. For the same compound, the “promoter activity interaction Z-score” value [6, 11] was 0.223 ± 1, the “promoter activity interaction Z-score” value [6, 12] was 0.212 ± 1.3 and the “promoter activity interaction Z-score” value [6, 13] was 0.229 ± 0.18. For the same compound, the “promoter activity interaction Z-score” value [6, 14] was 0.282 ± 0.71, the “promoter activity interaction Z-score” value [6, 15] was -0.594 ± 0.74 and the “promoter activity interaction Z-score” value [6, 16] was 0.0618 ± 0.085. The “promoter activity interaction Z-score” value [6, 17] was -0.255 ± 0.54, the “promoter activity interaction Z-score” value [6, 18] was 0.674 ± 0.27 and the “promoter activity interaction Z-score” value [6, 19] was -0.385 ± 0.39. The “promoter activity interaction Z-score” value [6, 20] was -0.307 ± 0.67, the “promoter activity interaction Z-score” value [6, 21] was 0.0932 ± 0.95 and the “promoter activity interaction Z-score” value [6, 22] was 0.0435 ± 0.33.
